Pf growth 96h = Primary qHTS for delayed death inhibitors of the malarial parasite plastid, 96 hour incubation; Potency, µM (top dose mostly 28.7 µM), for the others: at the highest dose activity change, negative = inhibition, most hits filed as inhibitors; P. falciparum luciferase reporter growth, 96 h; AID 504834, 2011; actives 6.9% (n = 320,000); also: potency is read from the fitted curve at half-maximal effect; % is scaled to controls: 0 for no effect and ±100 for the full control effect
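Delayed-death screen, second-generation endpoint: infected erythrocytes, 2% hematocrit, 0.05% parasitemia final; 96 hours at 37 C, 5% CO2; luciferase detection reagent; luminescence decrease equals reduced growth.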
Pf growth 48h = Primary qHTS for delayed death inhibitors of the malarial parasite plastid, 48 hour incubation; P. falciparum luciferase growth in erythrocytes, 48 h; Potency, µM (titrated, usually from 28.7 µM), inactives show top-dose activity change, negative = inhibition, usual class: inhibitors; actives 5.9% (n = 310,000); AID 504832, 2011; also: potency is read from the fitted curve at half-maximal effect; % is scaled to controls: 0 for no effect and ±100 for the full control effect
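Firefly luciferase activity from engineered P. falciparum reports growth; inhibitors lower the luminescent signal. Cultures contained 2% hematocrit erythrocytes at 0.1% final parasitemia.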
LmPK inh = qHTS Assay for Inhibitors of Leishmania Mexicana Pyruvate Kinase (LmPK) | Q27686 | purified LmPK, Kinase-Glo ATP luminescence, 1 h | Potency, µM (top dose mostly 57.5 µM), inactives show top-dose activity change, negative = inhibition, usual class: inhibitors | actives 0.37% (n = 290,000); also: potency is read from the fitted curve at half-maximal effect; % is scaled to controls: 0 for no effect and ±100 for the full control effect
Target sequence (Q27686 whole entry, looked up): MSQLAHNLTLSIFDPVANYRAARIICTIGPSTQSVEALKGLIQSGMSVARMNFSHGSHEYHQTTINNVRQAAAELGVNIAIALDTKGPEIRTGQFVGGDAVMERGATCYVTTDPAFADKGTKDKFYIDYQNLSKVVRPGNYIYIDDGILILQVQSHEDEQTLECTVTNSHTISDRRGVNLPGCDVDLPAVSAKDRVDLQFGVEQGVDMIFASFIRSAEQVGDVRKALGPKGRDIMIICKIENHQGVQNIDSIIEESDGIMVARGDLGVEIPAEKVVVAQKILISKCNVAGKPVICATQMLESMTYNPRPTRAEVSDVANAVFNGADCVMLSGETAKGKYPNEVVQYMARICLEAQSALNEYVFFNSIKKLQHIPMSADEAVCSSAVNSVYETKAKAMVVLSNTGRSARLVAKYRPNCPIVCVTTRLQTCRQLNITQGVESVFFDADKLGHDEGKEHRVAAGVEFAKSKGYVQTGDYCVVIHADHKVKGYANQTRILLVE
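Purified LmPK (0.1 nM) with 0.5 mM PEP and 0.1 mM ADP in imidazole buffer pH 7.2 with MgCl2/KCl, 1 h at room temperature. ATP formed was read by luciferase luminescence and normalized to no-enzyme and uninhibited controls.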
Cycloheximide cs = Cycloheximide Counterscreen for Small Molecule Inhibitors of Shiga Toxin; actives 12% (n = 300,000); cell reporter, cycloheximide protein synthesis inhibition counterscreen; max response, %; in the data active = max response mostly above about 13%, no sharp cut-off; inactive = mostly below about 14%; also: read at 38.3 µM for the half of the compounds with a filed dose; 0% is about no effect
Shiga toxin inh = A qHTS for Small Molecule Inhibitors of Shiga Toxin | actives 9.2% (n = 290,000) | Vero cells, Shiga toxin protein synthesis inhibition reporter | inhibition, % at 38.7 µM; in the data active = inhibition mostly above about 28%, no sharp cut-off; inactive = mostly below about 43%; also: 0% is about no effect
An asterisk follows results filed as active; ? = inconclusive; . = no result given; ! = repeats disagree; [ ] = another dose, or the depositor's remark. Hits are enriched below; roughly 22% of the tested compounds scored in any of these assays. Unless noted, calls follow the shape of the dose curve; as a rule, active = well fitted inhibition curve with a large enough effect; inconclusive = small, poorly fitted or top-dose-only effect, or another doubt; inactive = no such curve, though single readings can be large or run the other way.

SMILES	Pf growth 96h	Pf growth 48h	LmPK inh	Cycloheximide cs	Shiga toxin inh
CC(=C/C(=O)O)/C=C/c1ccco1	?	?	6.4%	-3.0	-9.9
CCc1ccc(-c2csc(-c3c[nH]c4ccccc34)n2)cc1	?	91.4%	-2.7%	61.8*	38.4*
Clc1ccccc1N1CCN(Cc2ccco2)CC1	40.3%	42.3%	-3.3%	10.4	7.5
CCCc1c(C)nc(N2CCN(c3ccccc3F)CC2)[nH]c1=O	?	-10.7%	4.9%	-1.2	.
COc1ccc(/C=C2\SC(=O)N(CCC(=O)N3CCCCC3CCO)C2=O)cc1 (centres undefined)	?	?	-0.6%	9.6	11.9
CCOCCCNC(=O)CCn1ccc2cc(S(=O)(=O)N3CCCC3)ccc21	10.4µM*	?	2.0%	14.5	9.1
COc1ccc(CCN2CC(C(=O)N(C)CCOc3ccccc3)CCC2=O)cc1 (centres undefined)	4.5%	-12.4%	3.4%	25.9*	22.4
O=C(Nc1ccccc1Br)c1ccc2nccnc2c1	0.0%	180.6%	-20.0%	35.3	46.3*
Cc1cc(NC(=O)CSc2nc(-c3cccs3)nc3ccccc23)no1	65.3%	?	.	.	.
O=C(NCCOc1ccccc1Cl)c1cccc2c1C(=O)c1ccc(Cl)cc1S2(=O)=O	37.7%	-0.4%	.	.	.
COc1ccccc1C(=O)N1CCC(N2CCN(c3ccccc3)CC2)CC1	?	?	-2.5%	-2.7	-4.2
CC(C)Oc1ccc(S(=O)(=O)N2CCCCC2)cc1NC(=O)CN1CCCC1c1cccs1 (centres undefined)	4.15µM*	4.15µM*	.	.	.
CCc1noc(C)c1C(=O)OC(C)C(=O)Nc1cc([N+](=O)[O-])ccc1OC (centres undefined)	-11.4%	6.2%	.	.	.
COc1ccc(Cn2nnnc2C(c2ccccc2Cl)N2CCN(C)CC2)cc1 (centres undefined)	116.7%	-17.4%	-1.3%	-1.8	-15.2
Cc1noc(C)c1CN1C(=O)c2ccccc2C1=O	?	14.9%	-4.7%	-4.3	-6.1
CCNC(=S)N/N=C(\C)c1cccc(C(F)(F)F)c1	11.7µM*	9.4%	-7.3%	17.0	24.1
CC(C)Oc1ccc(C(=O)N(Cc2ccco2)C2CCS(=O)(=O)C2)cc1 (centres undefined)	.	18.4%	0.8%	-2.8	-9.4
CCn1ncc(C2=NOC(C(=O)Nc3cccnc3)C2)c1C (centres undefined)	-22.9%	-1.0%	1.5%	19.2*	13.2
COCc1nc2ccccc2n1CCCOc1ccccc1	.	?	-2.1%	-0.8	-5.8
Cc1ccc(N2C(=O)c3n[nH]c(C)c3C2c2ccco2)cc1 (centres undefined)	-8.0%	41.7%	-0.6%	37.0*	72.5*
CCOC(=O)Cc1c(C)nc2cc(-c3ccc(C)cc3)[nH]n2c1=O	64.7%	37.9%	-11.1%	15.2*	38.2
Brc1ccc(Nc2nc3ccccc3n3nnnc23)cc1	?	.	0.3%	65.1*	99.8
CC(=O)/C(C#N)=C1\NC(=O)C(Cc2ccccc2)S1 (centres undefined)	.	-0.1%	-4.4%	13.5	16.3
COc1ccc(N(C)S(=O)(=O)c2cccc(C(=O)N3CCN(Cc4ccc5c(c4)OCO5)CC3)c2)cc1	13.1µM*	?	.	.	.
CC(C)(C)NC(=O)c1ccc(NC(=O)CSc2ccccc2)cc1	9.1%	-19.4%	-2.0%	15.1*	27.8
SMILES	Pf growth 96h	Pf growth 48h	LmPK inh	Cycloheximide cs	Shiga toxin inh
Cc1ccc(C(=O)Nc2ccc(N3CCOCC3)nc2N2CCOCC2)cc1	-17.2%	39.1%	-1.5%	0.7	24.3
O=C(NC1CCCCC1)C1CCC(=O)N(Cc2cccc(C(F)(F)F)c2)C1 (centres undefined)	19.0%	?	-10.0%	-2.4	18.5
CCN(CC(=O)N1CCCC1)S(=O)(=O)c1ccc(Br)cc1	0.0%	?	0.5%	-1.0	-5.9
COCCCNc1nc2c(-c3cccc(C)c3)nnn2c2ccccc12	16.9%	-1.4%	-0.8%	9.8	-5.1
O=C(COc1ccc(Cl)cc1)OCCNC12CC3CC(CC(C3)C1)C2	-23.9%	-10.7%	.	.	.
S=c1[nH]c(-c2ccccc2)cn1/N=C/c1cccs1	11.7µM*	?	?	32.2*	44.7*
Cc1ccc(C(=O)CCCn2nnc(-c3cccnc3)n2)cc1C	?	6.5%	1.9%	-1.8	-10.2
CSc1ccccc1OCc1cc(C(=O)N[C@H]2CCCCNC2=O)no1	?	?	1.9%	57.3*	128.0*
CCCN(CCO)C1CCN(CCc2ccccc2)CC1	-29.1%	10.9%	-1.3%	-1.4	-4.0
N#CCSc1nc2c(cc1C#N)CCCC2	.	47.0%	2.1%	30.4*	57.2
Cn1nnc2cc(C(=O)N3CCCCCC3)ccc21	-7.8%	-25.0%	1.6%	-3.9	22.9
C/C(N)=C(/C#N)C(=O)COC(=O)c1ccccc1Cc1ccccc1	3.5%	-17.0%	0.3%	18.4*	21.8
CSc1ncnc2c1cnn2-c1ccc(C)cc1C	46.0%	42.2%	-4.7%[11.5 µM]	34.9*	139.5*
COc1cccc2cc(-c3nc4ccccc4[nH]3)c(=O)oc12	24.3%	109.1%	-2.3%	32.0*	.
O=C1CC(NS(=O)(=O)c2cccnc2)CN1c1ccc(Cl)cc1 (centres undefined)	-6.2%	-5.4%	.	.	.
NC(=S)N/N=C/c1ccc2cccc(OCc3ccccc3)c2n1	?	14.7µM*	-0.4%	4.8	-25.0
CCCOc1ccc(NC(=O)C2CC(=O)N/C(=N/N=C(\C)CCc3ccc4c(c3)OCO4)S2)cc1 (centres undefined)	?	3.2%	2.0%	-2.7	-11.4
CNC(=O)CSc1nnc(-c2ccco2)n1-c1cccc(C)c1C	?	?	-0.1%	-1.3	-2.4
Cc1ccccc1OCC(=O)NNC(=O)CSc1nc(N)cc(N)n1	8.28µM*	15.9%	-2.8%	-1.4	-13.0
O=C(CCN1C(=O)/C(=C\C=C\c2ccccc2)SC1=S)Nc1ccccc1C(=O)O	9.28µM*	6.0%	-11.0%	-3.3	-24.0
CCOc1ccc(N2CC(C(=O)N3CCCc4ccccc43)CC2=O)cc1 (centres undefined)	49.0%	19.9%	-3.7%	31.5*	64.0*
CCCCCCSc1nc(O)c(C2OC(=O)c3c2ccc(OC)c3OC)c(=O)n1-c1ccccc1 (centres undefined)	-24.3%	.	1.6%	-3.3	-9.9
O=C(Nc1ccccc1F)Nc1ccccc1OC(F)F	31.4%	26.7%	-5.3%	24.7*	31.2
O=C1CCN(CCc2ccccc2)CCN1C(CSc1ccc(Br)cc1)c1ccccc1 (centres undefined)	.	.	.	33.4*	40.7
COc1cc(/C=C2/C(=N)N3N=C(CC(=O)N4CCOCC4)SC3=NC2=O)ccc1OCc1ccccc1F	3.8%	-11.6%	1.8%	26.3*	42.7
Cc1ccc2c(c1)Sc1c(ccc3ccccc13)N2	?	62.3%	-0.4%	53.5*	84.6*
Cn1c(-c2c(N)n(C3CCCC3)c3nc4ccccc4nc23)nc2ccccc21	8.28µM*	11.7µM*	1.6%	-5.2	-11.8
